The list is not random: actives were taken first. Their share in the collection is about 3.9%.
PLCg1 inh: PLC-gamma1 (human) inhibition, primary screen; purified PLC-gamma1, fluorogenic substrate, fluorescence; hit rate 0.84% among 370,000; AID 720700; inhibition, % at 12.2 µM; in the data active means inhibition above about 9.5%
AHR activator: activators of human aryl hydrocarbon receptor; activation, % at 5 µM; hit rate 2.5% among 320,000; AHR-responsive luciferase reporter cells, luminescence; P35869; AID 2796; in the data active means activation above about 47%
HIF act: HIF pathway transcriptional activation. hit rate 0.32% among 300,000. U2OS HRE-luciferase reporter, luminescence; normalized: DMSO 0%, desferrioxamine 100%. activation, % at 7.5 µM (by protocol);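 active means mean activation of at least 10% of the iron chelator positive control signal, with at least half of replicates also reaching 10%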
PLC-beta3 inh: inhibitors of human phospholipase C beta3 | Q01970 | Purified PLC-beta3, fluorogenic substrate, fluorescence | inhibition, % at 12.2 µM | hit rate 0.18% among 370,000 | AID 720704; in the data active means inhibition above about 11%
CR mimetic SO: lowers age-related superoxide in aged yeast cells. S. cerevisiae aged cells, superoxide DHE fluorescence; hits give low values. hit rate 0.18% among 330,000. superoxide response (% of plate mean), % at 10 µM;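 active means superoxide response under a set limit, about three screen SD below normal, cut at about 65% in these data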;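 further: yeast aged for seven days with compound at 30 °C before DHE staining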
HGIII-sPLA2 inh: Blocks human group III sPLA2 activity; Q9NZ20; QFRET BODIPY PC-A2 liposome hydrolysis, fluorescence; inhibition, % at 12.2 µM; hit rate 0.56% among 370,000;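 active means inhibition above mean plus 3 SD of compounds lying within the high and low control bounds, cut at about 19% in these data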
Each line names hits and unclear results; the compound was inactive in the other large screens.

Cc1ccc(C)c(NC(=O)CN2C(=O)C3CC=CCC3C2=O)c1 (configuration not stated)	none (no result: AHR activator, HIF act, CR mimetic SO)
COC(=O)Nc1ccc2c(c1)ncn2C1CCCCC1	AHR activator 66.2
Cc1ccc(S(=O)(=O)c2cc3c(=O)n4cccc(C)c4nc3n(Cc3ccncc3)c2=N)cc1	none (no result: PLCg1 inh, PLC-beta3 inh, HGIII-sPLA2 inh)
Cc1cnc(NC(=O)CN2CCN(c3ccccn3)CC2)s1	none
COC(=O)c1ccc(=O)c2nc3/c(=C/O)c(O)cc(=O)c3[nH]c12	PLCg1 inh 10.9, CR mimetic SO 44.6 (no result: HIF act)
COc1cc(/C=C/C(=O)c2ccc3c(c2)OCCO3)cc(Br)c1OCC(=O)N(C)C	HIF act 25
CCCC1CCC2(CC1)CCC2OC(=S)Nc1ccccc1OC (configuration not stated)	none (no result: AHR activator, HIF act, CR mimetic SO)
C[C@H]1CN([C@@H](C)CO)C(=O)CCCn2nncc2CO[C@@H]1CN(C)CC1CC1	none (no result: AHR activator, HIF act, CR mimetic SO)
CCOCCc1nnc(NC(=O)c2cc(OC)c(OC)cc2[N+](=O)[O-])s1	none
C=CCn1c(SCC(=O)N2CCN(c3ccccc3)CC2)nc2c([nH]c3ccccc32)c1=O	AHR activator 66
COc1cccc(C(=O)NCCCNC(=O)c2cccc(OC)c2)c1	none
O=C1CCCc2oc3c(cc(NS(=O)(=O)c4ccc5c6c(cccc46)C(=O)N5)c4ccccc43)c21	AHR activator 54
O=C(NNC(=O)c1ccc(Br)o1)c1csc(N2CCOCC2)n1	none (no result: HIF act)
O=C(Nc1ccc(F)cc1)Nc1ccc([N+](=O)[O-])cn1	none
Cc1cccc(OC(=O)NCCOC(=O)N(O)c2ccc(Cl)cc2)c1	AHR activator 52.6
Cc1ccc2c(c1)-c1nc3ccccc3cc1C2=NC1CCCCC1	AHR activator 79 (no result: HIF act)
Cc1cccc(/N=C/c2c(O)[nH]c3ccccc23)n1	AHR activator 64
CC1=NN(c2nc(-c3ccc(Cl)cc3)cs2)C(=O)C1	none
CC(Oc1ccccc1)C(=O)Nc1nc(-c2ccncc2)cs1 (configuration not stated)	AHR activator 47.2 (no result: HIF act)
COc1ccc(-n2c(SCC(=O)Nc3ccc(Oc4ccccc4)cc3)nnc2-c2ccc(C)cc2)cc1	none (no result: AHR activator, HIF act, CR mimetic SO)
O=C(NCc1ccc(F)cc1)c1cc(C2CCCN(C(=O)c3cccs3)C2)on1 (configuration not stated)	none (no result: AHR activator, HIF act, CR mimetic SO)
O=S(=O)(c1ccc(NC(=S)N/N=C/c2ccc(O)c(O)c2)cc1)N1CCOCC1	none
COC(=O)c1sc2nc3c(cc2c1N)COC(C)(C)C3	none
CCN1CCN(CC(=O)Nc2cc3c(cc2C(C)=O)OCO3)CC1	none
Cc1cc(C)cc(NCc2cc(=O)oc3cc(C)c(O)cc23)c1	none
COc1ccccc1/C=N/Nc1cc(C)nc(N2CCOCC2)n1	AHR activator 51
CC(=O)N(CCc1cccc(C)c1)Cc1cc2cc(C)ccc2[nH]c1=O	AHR activator 49
O=C(N/N=C/c1cccc2ccccc12)c1cccnc1	AHR activator 53.5
COc1ccc(/C=N/NC(=O)c2ccoc2C)cc1CN1CCN(c2ccc(F)cc2)CC1	AHR activator 73
CC(=O)Nc1sc2c(c1-c1nc3ccccc3s1)CCCNC2	none (no result: AHR activator, HIF act, CR mimetic SO)
C=CCn1c(SCC(=O)NCCc2ccccc2)nc2c([nH]c3ccccc32)c1=O	AHR activator 60
COc1ccc(C(C)(NC(C)=O)c2nc(-c3cccc(NC(C)=O)c3)cs2)cc1 (configuration not stated)	none (no result: AHR activator, HIF act, CR mimetic SO)
Nc1c(-c2ccccc2)c(CSc2nc3ccccc3[nH]2)nn1-c1ccc(Cl)cc1	PLCg1 inh 12
CCS(=O)(=O)Nc1cc(-c2nc3cccnc3s2)ccc1C	AHR activator 70
Cc1cc(C)c(NC(=O)/C=C\C(=O)O)c([N+](=O)[O-])c1	none
COc1cc(NC(=O)C2CCCN(S(=O)(=O)c3ccc(C)c(C)c3)C2)cc(OC)c1 (configuration not stated)	none (no result: AHR activator, HIF act, CR mimetic SO)
CC(=O)N1CCN(c2ccc(S(=O)(=O)N3CCOCC3)cc2[N+](=O)[O-])CC1	PLCg1 inh 10.0 (no result: HIF act)
CC1CN(C(=O)/C=C/c2ccccc2[N+](=O)[O-])CC(C)O1 (configuration not stated)	none
Cc1cc2n(n1)C(c1ccsc1)Nc1ccccc1-2 (configuration not stated)	none
O=C(CCc1c[nH]c2ccccc12)N/N=C/c1ccc2c(c1)OCO2	AHR activator 53
CN1CCN(Cc2nc3ccccc3c(=O)n2Cc2nc(-c3ccccc3F)cs2)CC1	HIF act 20
N#C/C(=C\c1ccc(N2CCCCC2)o1)C(N)=O	none
Cc1ccccc1-c1nc2sc3c(c2c(=O)n1N)CCCC3	none
CCOC(=O)c1ccc2ncc(C(=O)OCC)c(NCCCN3CCOCC3)c2c1	none
COc1ccc(C(=O)Nc2nc(CC(=O)NCCc3ccccc3)cs2)cc1	AHR activator 48
CCOP(=O)(OCC)c1ccc2c(c1)C(=O)c1ccccc1-2	none (no result: AHR activator, HIF act, CR mimetic SO)
O=C1CC(c2ccccc2)=Nc2ccccc2N1	AHR activator 75.0
S=C(NCc1ccccc1)Nc1cccc(Cl)c1	none (no result: HIF act)
C/C(=N\NC(N)=S)c1ccc(-n2ccnc2)cc1	AHR activator 112.7 (no result: HIF act)
Cc1ccc2nc(SCC(=O)c3ccc4c(c3)OCO4)[nH]c2c1	AHR activator 57.3
C(=N\Nc1ccccc1)/c1nc2ccccc2s1	AHR activator 69.4
CCN(CC(=O)Nc1ccc(NC(C)=O)cc1)C(=O)CCCOc1ccc(C(C)(C)C)cc1	none
CCOc1ccc(Nc2nc3cc(S(=O)(=O)CC)ccc3o2)cc1	AHR activator 64
COC(=O)C(C(=O)OC)[C@@H]1C=C[C@H](C[N+](=O)[O-])N(C(C)=O)C1	PLCg1 inh 11.8 (no result: AHR activator, HIF act, CR mimetic SO)
O=C(NCc1ccccn1)c1cc(-c2ccc(-c3ccccc3)cc2)nc2ccccc12	AHR activator 66
CN(C)S(=O)(=O)c1cccc(NC(=O)c2c[nH]c3ccccc23)c1	AHR activator 49.4
Cc1oc(-c2ccccc2)nc1C(=O)Nc1nccs1	AHR activator 74
COc1ccc(-n2nc(C(=O)Nc3ccc4c(c3)OCO4)c3ccccc3c2=O)cc1	none
Cn1cnnc1SCC(=O)c1c[nH]c2ccccc12	AHR activator 67
O=C(Cn1cc(COc2ccc(-n3cccc3)cc2)nn1)NS(=O)(=O)c1ccccc1C(F)(F)F	none (no result: AHR activator, HIF act, CR mimetic SO)
CCC(=O)N1CCc2cc(Br)c(S(=O)(=O)NC3CCN(Cc4ccccc4)CC3)cc21	none (no result: AHR activator, HIF act, CR mimetic SO)
Oc1[nH]c2ccccc2c1N=Nc1ccccc1F	AHR activator 53.6
COc1ccc(CNCC(O)(c2ccc(F)cc2)c2ccc(F)cc2)cc1	none

Screens (PubChem)
